Results: PubChem BioAssay (EPA / NIEHS)
Values joined by “and” are separate entries in the source; they are usually repeats but may differ in a detail not shown here. Equal entries are not always repeated. Some structures have more than one record in an assay (separate samples or runs), and their calls can disagree. Active and inactive are the calls of the source. The calls were made as follows: active = hit-call score of the fitted dose curve at least 0.9, where 1 is the maximum; inactive = score below 0.9.

What was measured:
[1] = BSK_CASM3C_SRB: Viability Assessment in the BioMAP Diversity Plus: CASM3C Assay (AID 2283050); conditions: primary human coronary artery smooth muscle cells;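 also: total protein by SRB staining as cytotoxicity measure in parallel cultures; cells exposed to compound for 24 h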
[2] = read-out: Thrombomodulin, THBD (gene 7056); assay: BSK_CASM3C_Thrombomodulin: BioMAP Diversity Plus: CASM3C Assay for Thrombomodulin Biomarker Activity (AID 2283051); conditions: primary human coronary artery smooth muscle cells; actives raise or lower the signal;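 also: thrombomodulin protein level measured by ELISA 24 h after dosing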
[3] = read-out: Tissue Factor, F3 (gene 2152); assay: BSK_CASM3C_TissueFactor: BioMAP Diversity Plus: CASM3C Assay for Tissue Factor Biomarker Activity (AID 2283052); conditions: primary human coronary artery smooth muscle cells; actives raise or lower the signal;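 also: cell surface tissue factor protein level read by ELISA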
[4] = read-out: Interferon-gamma inducible Protein 10 (IP10), CXCL10 (gene 3627); assay: BSK_hDFCGF_IP10: BioMAP Diversity Plus: hDFCGF Assay for Interferon-gamma inducible Protein 10 (IP10) Biomarker Activity (AID 2283053); conditions: primary human foreskin fibroblasts; actives raise or lower the signal
Outline: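 Chemical-treated human skin fibroblasts (primary) were sampled at 24 h for IP-10 by ELISA. Both increases and decreases relative to DMSO were scored.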

[5] = read-out: Urokinase-type plasminogen activator receptor (uPAR), PLAUR (gene 5329); assay: BSK_CASM3C_uPAR: BioMAP Diversity Plus: CASM3C Assay for Urokinase-type plasminogen activator receptor (uPAR) Biomarker Activity (AID 2283054); conditions: primary human coronary artery smooth muscle cells; actives raise or lower the signal;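 also: cell-surface uPAR protein level quantified by ELISA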
[6] = read-out: Vascular cell adhesion molecule 1 (VCAM1), VCAM1 (gene 7412); assay: BSK_CASM3C_VCAM1: BioMAP Diversity Plus: CASM3C Assay for Vascular cell adhesion molecule 1 (VCAM1) Biomarker Activity (AID 2283055); conditions: primary human coronary artery smooth muscle cells; actives raise or lower the signal;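 also: VCAM-1 protein level quantified by ELISA on the cells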
[7] = read-out: Collagen III, COL3A1 (gene 1281); assay: BSK_hDFCGF_CollagenIII: BioMAP Diversity Plus: hDFCGF Assay for Collagen III Biomarker Activity (AID 2283056); conditions: primary human foreskin fibroblasts; actives raise or lower the signal
Outline: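 Cells: human foreskin fibroblasts, primary. Dosing followed by 24 h incubation, then ELISA for collagen III. Both increases and decreases scored relative to DMSO.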

[8] = read-out: Epidermal growth factor receptor (EGFR), EGFR (gene 1956); assay: BSK_hDFCGF_EGFR: BioMAP Diversity Plus: hDFCGF Assay for Epidermal growth factor receptor (EGFR) Biomarker Activity (AID 2283057); conditions: primary human foreskin fibroblasts; actives raise or lower the signal
Outline: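 Cell-based multiplexed assay in primary human foreskin fibroblasts. EGFR is read by ELISA 24 h after treatment and compared with DMSO controls.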

[9] = read-out: Interleukin-8 (IL8), CXCL8 (gene 3576); assay: BSK_hDFCGF_IL8: BioMAP Diversity Plus: hDFCGF Assay for Interleukin-8 (IL8) Biomarker Activity (AID 2283058); conditions: primary human foreskin fibroblasts; actives raise or lower the signal
Outline: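 IL-8 levels from compound-treated primary human fibroblasts were read by ELISA at 24 h, with DMSO serving as baseline for bidirectional fitting.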

[10] = BSK_hDFCGF_Proliferation: Cell Proliferation Assessment in the BioMAP Diversity Plus: hDFCGF Assay (AID 2283059); conditions: primary human foreskin fibroblasts;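 also: curves fitted for both rise and fall of signal versus DMSO baseline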
Outline: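 This proliferation readout used SRB total-protein staining of human foreskin fibroblasts […], normalized to DMSO with bidirectional curve fitting.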

Measured: AC50

CN1CCN(c2ccccc2/C=C2\SCCN(c3ccc(Cl)c(Cl)c3)C2=O)CC1
active: [1] 20 µM | [4] 30.7 µM | [7] 13.7 µM | [9] 32.3 µM | [10] 5.54 µM
inactive: all other assays above

CC[C@H](c1ccc(O)cc1)[C@@H](CC)c1ccc(O)cc1
active: [4] 24.1 µM | [6] 27.4 µM | [7] 15.1 µM | [9] 37.8 µM | [10] 18.8 µM
inactive: [1] | [2] | [3] | [5] | [8]

C#C[C@]1(O)CC[C@H]2[C@@H]3CCC4=CC(=O)CC[C@@H]4[C@H]3CC[C@@]21C
inactive: all assays above

OC1CCC(C2CCCCC2)CC1 (configuration not stated)
inactive: all assays above

CCc1ccc(CCOc2ccc(CC3SC(=O)NC3=O)cc2)nc1 (configuration not stated)
not listed: [7]
inactive: all other assays above

C=C(C)C(=O)OCCC(F)(F)C(F)(F)C(F)(F)C(F)(F)C(F)(F)C(F)(F)F
active: [10] 13.8 µM
inactive: [1] | [2] | [3] | [4] | [5] | [6] | [7] | [8] | [9] | [10]

O=C(O)c1ccccc1C(c1ccc(O)cc1)c1ccc(O)cc1
inactive: all assays above

OCCC(F)(F)C(F)(F)C(F)(F)C(F)(F)C(F)(F)C(F)(F)C(F)(F)C(F)(F)F
inactive: [1] | [2] | [3] | [4] | [5] | [8] | [9] | [10]
active: [1] 48.7 µM and 40.5 µM | [3] 30 µM and 18.4 µM | [4] 14.6 µM and 11.2 µM | [5] 42.3 µM and 43.7 µM | [6] 12.3 µM and 23.2 µM and 11.5 µM | [9] 19.2 µM and 17.4 µM | [10] 11.4 µM and 5.06 µM

CC(=O)CC(C)(C)O
inactive: all assays above

OCCC(F)(F)C(F)(F)C(F)(F)C(F)(F)C(F)(F)C(F)(F)F
inactive: [1] | [2] | [3] | [4] | [5] | [6] | [7] | [8] | [9] | [10]
active: [4] 52.6 µM | [7] 46.3 µM | [9] 46.4 µM and 57.9 µM | [10] 48.3 µM and 47.4 µM

CC[C@H](C)[C@@H](C(=O)O)n1sc2ccccc2c1=O
inactive: all assays above

CCCCCCCCCCCCc1ccccc1S(=O)(=O)O
active: [4] 10.6 µM | [6] 11.2 µM | [7] 8.62 µM | [9] 13.5 µM | [10] 9.26 µM
inactive: all other assays above

CC(C)(C)CC(C)(C)c1ccc(O)c(-n2nc3ccccc3n2)c1
active: [2] 22.7 µM | [4] 14.6 µM | [8] 14.2 µM | [10] 6.71 µM
inactive: all other assays above

CC(C)CCCCCCOC(=O)CCCCC(=O)OCCCCCCC(C)C
not listed: [7]
inactive: all other assays above

CCCCCCCC(=O)O
inactive: all assays above

CCCCC(CC)COC(=O)CCCCC(=O)OCC(CC)CCCC (configuration not stated)
inactive: all assays above

CCCCCCC(=O)O
inactive: all assays above

ClC1=C(Cl)C(Cl)(Cl)C(Cl)=C1Cl
inactive: [2] | [8]
active: [1] 7.64 µM | [3] 1.92 µM | [4] 9.62 µM | [5] 6.99 µM | [6] 5.1 µM | [9] 17 µM | [10] 4.2 µM

C[C@@H]1C[C@H]2[C@@H]3CCC4=CC(=O)C=C[C@]4(C)[C@@]3(F)[C@@H](O)C[C@]2(C)[C@@]1(O)C(=O)COP(=O)(O)O
active: [2] 29.4 nM and 100 nM | [3] 122 nM and 674 nM | [4] 696 nM and 895 nM | [6] 0.1 µM | [10] 30.3 µM
inactive: [1] | [2] | [3] | [4] | [5] | [6] | [8] | [9] | [10]

CCCCC(CC)COC(=O)CCCCC(=O)OCc1ccccc1 (configuration not stated)
inactive: all assays above

FC(F)(I)C(F)(F)C(F)(F)C(F)(F)C(F)(F)C(F)(F)I
active: [1] 23.3 µM [middle of 5 runs] | [2] 17.8 µM and 50.8 µM and 7.99 µM | [3] 23.7 µM and 16.2 µM and 30 µM | [4] 5.72 µM [middle of 5 runs] | [5] 23.7 µM [middle of 5 runs] | [6] 19.8 µM [middle of 5 runs] | [9] 7.02 µM [middle of 5 runs] | [10] 2.06 µM [middle of 5 runs]
inactive: [2] | [3] | [8]

COC(=O)CCCCC(=O)OC
inactive: all assays above

CCCOC(=O)c1ccc(O)cc1
inactive: all assays above

COc1ccc([N+](=O)[O-])cc1N
inactive: all assays above

CCCCCCCCCCCCCCCS(=O)(=O)Oc1ccccc1
inactive: all assays above

CCC(C)(C)C1CCC(O)CC1 (configuration not stated)
inactive: all assays above

CC#C[C@]1(O)CC[C@H]2[C@@H]3CCC4=CC(=O)CCC4=C3[C@@H](c3ccc(N(C)C)cc3)C[C@@]21C
active: [1] 31.8 µM | [5] 30.6 µM | [7] 12.9 µM | [10] 26.6 µM
inactive: all other assays above

CCCCCCCCOC(=O)CCCCCCCCC(=O)OCCCCCCCC
inactive: all assays above

CCCCCCCCC(=O)O
inactive: all assays above

CCc1nn(C2CCCCC2)c2cc(C3(C#N)CCC(C(=O)O)CC3)ccc12 (configuration not stated)
active: [4] 4.83 µM | [5] 1.03 µM | [6] 5.03 µM | [7] 1.75 µM | [8] 1.26 µM | [10] 4.27 µM
inactive: [1] | [2] | [3] | [9]
